# Measured values: the supplement of paper PMC9254222
# The full ranking holds about 1,100 compounds; the median of “Wnt reporter firefly/Renilla luciferase ratio relative to plate median” is about 1.1, and the highest 2% start at about 1.6. The entries come from a sample that favours the highest values as a whole.
# System: HEK293T (UBE3A T485A transfected, BAR Wnt reporter)
# Assay: Wnt reporter firefly/Renilla luciferase ratio relative to plate median (fold (linear ratio)); higher = more Wnt/beta-catenin reporter activation
# Details: 24 h
# Outline: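 Each value averages four biological replicates in HEK293T cells grown at 4500 cells/well in DMEM with 10% FBS at 37°C and 5% CO2. The cells were transfected with a BAR firefly luciferase Wnt reporter, TK-Renilla and an expression plasmid, then four hours later robotically treated with the chemicals at 0.01–100 uM for 24 h. Dual-Glo luciferase signals were median-centred per plate, with the firefly/Renilla ratio reported as Wnt activity and raw Renilla as cell health.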
Structure (SMILES),Wnt reporter firefly/Renilla luciferase ratio (concentration: 0.1 uM),Wnt reporter firefly/Renilla luciferase ratio (concentration: 1 uM),Wnt reporter firefly/Renilla luciferase ratio (concentration: 10 uM),Wnt reporter firefly/Renilla luciferase ratio (concentration: 100 uM),Wnt reporter firefly/Renilla luciferase ratio (concentration: 0.01 uM)
c1ccc2ncccc2c1 [Quinoline],0.857,1.13,1.43,1.26,–
CCN(CC)CCNc1ccc(CNC=O)c2sc3ccc(OC)cc3c(=O)c12,1.79,0.887,0.373,–,–
COc1ccc([N+](=O)[O-])cc1N [2-Methoxy-5-nitroaniline],0.964,0.988,1.04,1.14,–
COc1cc(S(=O)(=O)[O-])c(C)cc1/N=N/c1c(O)ccc2cc(S(=O)(=O)[O-])ccc12.[Na+].[Na+],1.19,1,1.45,2.21,–
COCCOC[C@H](CC1(C(=O)N[C@H]2CC[C@@H](C(=O)O)CC2)CCCC1)C(=O)Oc1ccc2c(c1)CCC2 [Candoxatril],1.15,1.05,1,0.894,–
CN1CCC[C@H]1c1cccnc1 [Nicotine],1.15,1.19,1.12,1.18,–
Cc1nc(-c2ccc3c(c2)CCN(CCC2CCC(NC(=O)/C=C/c4ccc(F)cc4)CC2)CC3)no1.Cl (stereo not drawn),1.22,0.948,0.916,0.983,–
CN(C)[C@@H]1C(O)=C(C(N)=O)C(=O)[C@@]2(O)C(O)=C3C(=O)c4c(O)cccc4[C@@](C)(O)[C@H]3C[C@@H]12 [Tetracycline],1.15,1.17,1.43,0.703,–
C[C@]12CC[C@@H]3c4ccc(O)cc4CC[C@H]3[C@@H]1CC[C@H]2O [17alpha-Estradiol],0.699,1.04,0.715,–,–
CN(C)[C@@H]1C(O)=C(C(N)=O)C(=O)[C@@]2(O)C(O)=C3C(=O)c4c(O)cccc4[C@@](C)(O)[C@H]3[C@H](O)[C@@H]12.Cl [Oxytetracycline hydrochloride],1.09,1.03,0.562,0.0778,–
OCCNCCO [Diethanolamine],1.17,0.992,1.4,2.49,–
O=c1c(O)c(-c2ccc(O)c(O)c2)oc2cc(O)cc(O)c12 [Quercetin],1.1,1.09,1.38,–,–
O=c1[nH]c2ccc(S(=O)CCN3CCC(Cc4ccc(F)cc4)CC3)cc2o1 (stereo not drawn) [Besonprodil],1.11,0.965,0.993,0.313,–
Cc1ncc([C@@H](CCCCCCc2ccc3c(n2)NCCC3)CC(=O)O)cn1,1.25,1.42,1.78,1.55,–
O=c1c(-c2ccc(O)cc2)coc2cc(O)ccc12 [Daidzein],1.11,1.11,1.12,0.372,–
Cl.NCC1(Cc2noc(=O)[nH]2)CCCCC1,0.992,0.928,0.857,1.16,–
O=c1c(-c2ccc(O)cc2)coc2cc(O)cc(O)c12 [Genistein],1.45,1.16,0.958,0.631,1.71
CC(C)=CCCC(C)CCO (stereo not drawn) [Citronellol],1.07,0.904,1.18,1.64,–
Cc1ccc2ncccc2c1 [6-Methylquinoline],0.931,0.836,1.29,1.81,–
CCCCC(CC)COP(=O)(OCC(CC)CCCC)OCC(CC)CCCC (stereo not drawn) [Tris(2-ethylhexyl) phosphate],0.978,1.17,1.11,0.917,–

Structure (SMILES),Wnt reporter firefly/Renilla luciferase ratio (concentration: 0.1 uM),Wnt reporter firefly/Renilla luciferase ratio (concentration: 1 uM),Wnt reporter firefly/Renilla luciferase ratio (concentration: 10 uM),Wnt reporter firefly/Renilla luciferase ratio (concentration: 100 uM),Wnt reporter firefly/Renilla luciferase ratio (concentration: 0.01 uM)
CCCCC(CC)CO (stereo not drawn) [2-Ethyl-1-hexanol],0.976,0.988,1.62,0.964,–
c1ccc2[nH]c(-c3cscn3)nc2c1 [Thiabendazole],1.03,1.08,1.27,1.24,1.24
"CC1(C)C(=O)N(Br)C(=O)N1Br [1,3-Dibromo-5,5-dimethylhydantoin]",0.79,1.01,1.06,1.25,–
CN(C)[C@@H]1C(O)=C(C(N)=O)C(=O)[C@@]2(O)C(O)=C3C(=O)c4c(O)cccc4[C@@](C)(O)[C@H]3[C@H](O)[C@@H]12.O.O [Oxytetracycline dihydrate],2.3,1.22,1.34,0.951,1.55
C[C@]12CC[C@@H]3c4ccc(O)cc4CC[C@H]3[C@@H]1CC[C@@H]2O [17beta-Estradiol],0.999,0.932,0.591,–,–
CC(C)(C)c1cc(/C=C2\SC(=N)NC2=O)cc(C(C)(C)C)c1O.CS(=O)(=O)O [Darbufelone mesylate],1.11,0.907,1.28,–,–
CCCCC(CC)COC(=O)CCCCCCCCC(=O)OCC(CC)CCCC (stereo not drawn) [Bis(2-ethylhexyl) decanedioate],0.935,1.08,1.07,1.12,–
O=C(O)c1cc(/N=N/c2ccc(S(=O)(=O)Nc3ccccn3)cc2)ccc1O [Sulfasalazine],0.944,0.993,1.33,3.01,–
CCCCCCC(CCCCCCCCCCC(=O)OCC(COC(C)=O)OC(C)=O)OC(C)=O (stereo not drawn) [Grinstad Soft-N-Safe],0.94,1.29,1.08,1.54,–
CC(C)NCC(O)c1ccc(O)c(O)c1.Cl (stereo not drawn) [Isoproterenol hydrochloride],1.1,1.23,1.15,0.309,–
C=CC(=C)CCC=C(C)C [Myrcene],1.05,0.768,1.02,1.15,–
"CC1(C)C(=O)N(Cl)C(=O)N1Cl [1,3-Dichloro-5,5-dimethylhydantoin]",0.845,0.849,0.887,1.63,–
O=S(=O)([O-])c1ccc(/N=N/c2c(O)ccc3cc(S(=O)(=O)[O-])ccc23)cc1.[Na+].[Na+] [FD&C Yellow 6],1.08,0.966,1.22,2.05,–
CS(=O)(=O)c1ccc([C@@H](CC2CCCC2)C(=O)Nc2cnccn2)cc1Cl,1.12,1.16,0.922,0.278,–
"CC(C)c1cccc(C(C)C)c1 [1,3-Diisopropylbenzene]",1.14,0.929,1.33,1.5,–
COc1ccc(C(=O)Nc2nc3ccccc3c(NCc3ccccc3)c2C#N)cc1,1.27,1.14,0.744,0.357,–
"Cc1ccc(C)c(C)c1 [1,2,4-Trimethylbenzene]",0.982,0.965,0.884,1.09,–
Oc1ccc2ccccc2c1/N=N/c1ccccc1 [C.I. Solvent Yellow 14],1.12,1.2,1.14,1.37,–
O=C1c2c(O)cccc2Cc2cccc(O)c21 [Anthralin],0.825,1.04,1.46,0.798,–
CC(=O)OC/C=C(\C)CCC=C(C)C [Geranyl acetate],1.1,0.97,1.27,1.23,–
